Data on 99 compounds can be found in PubChem BioAssay AID1851 (National Center for Advancing Translational Sciences (NCATS), 2009).

Each structure is given as a SMILES string. Where “and” joins values, the source holds several entries; their conditions need not be identical. Identical values can stand only once. Screen size: about 16,000 compounds; about 4,000 (25%) were called active. Not shown: some 26% with an inconclusive outcome. A selection follows. Values without a mark were called inactive. The call rests on the fitted dose curve; in most records, active means well fitted curve in the direction sought with a large enough effect; inconclusive means small, poorly fitted or top-dose-only effect, or effect the other way; inactive means no such curve, though single readings can be large or run the other way.

A word on the AC50: it is the concentration at which the activity in the assay is half-maximal.
On the % scale 0 is the no-effect control and ±100 the full control effect.

Sequence of Cytochrome P450 2C9 (Homo sapiens) (P11712 whole entry, looked up): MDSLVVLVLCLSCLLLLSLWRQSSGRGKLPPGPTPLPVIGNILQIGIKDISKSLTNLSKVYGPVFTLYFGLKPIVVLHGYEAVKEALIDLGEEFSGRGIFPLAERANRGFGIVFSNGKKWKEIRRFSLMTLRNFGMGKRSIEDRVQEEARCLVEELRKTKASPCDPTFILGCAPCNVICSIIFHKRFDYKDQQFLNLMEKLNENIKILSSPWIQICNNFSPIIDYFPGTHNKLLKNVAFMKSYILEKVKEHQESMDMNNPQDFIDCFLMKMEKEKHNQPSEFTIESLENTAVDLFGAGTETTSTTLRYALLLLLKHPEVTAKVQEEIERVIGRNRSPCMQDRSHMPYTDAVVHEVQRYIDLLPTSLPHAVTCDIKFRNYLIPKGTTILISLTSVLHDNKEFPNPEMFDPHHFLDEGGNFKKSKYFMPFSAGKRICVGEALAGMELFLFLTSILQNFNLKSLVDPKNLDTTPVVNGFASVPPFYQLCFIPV

The test has as its target Cytochrome P450 2C9 (Homo sapiens) (UniProt P11712). In words: Cytochrome panel assay with activity outcomes. The conditions noted are these: recombinant CYP, pro-luciferin dealkylation, luminescence, p450-cyp2c9; series mostly up to 57.1 µM; activity, negative = inhibition: at the top concentration.
For the compound `C[C@@H]1/C=C\CC(=O)OC[C@H](C)C(=O)N2CCC[C@@H]2C(=O)OC1`, the activity, negative = inhibition was -11.7% [at 11.4 µM].
Take `CCOc1c(Cl)cc(C(=O)Nc2ccccc2-c2ccccc2)cc1Cl`: the AC50 is 2.82 µM (active).
Regarding `COc1ccc(CNc2ncnc3ccc(-c4cccc(NS(C)(=O)=O)c4)cc23)c(OC)c1`, the AC50 was 0.501 µM (active).
Same read-out and setting: to `O=C1OCC(c2ccccc2)=C1c1ccc(S(=O)(=O)N2CCOCC2)s1` belongs 12.6 µM (active).
With `Cc1ccc(C(=N)c2ccccc2Cc2cccc3ccccc23)c2ccccc12`, the activity, negative = inhibition is 5.86% [at 11.4 µM].
As to `COCC(=O)N1CCC2(CC1)CN(C(=O)Nc1ccc(OC)cc1)C2`, the “activity, negative = inhibition” value was -5.72%.
For the compound `COC(=O)c1cc(NS(=O)(=O)c2ccc(N3CCCCCC3)c([N+](=O)[O-])c2)cc(C(=O)OC)c1`, the AC50 is 2.24 µM (active).
For the compound `CN(C)CCCN=c1c2ccccc2n(C)c2[nH]c(=O)n(C)c(=O)c12`, the activity, negative = inhibition was -3.97% [at 11.4 µM].
The same measure, in the same setting: to `COc1cccc(-c2cc(NCc3ccccc3OC)ncn2)c1` belongs -9.54% [at 2.29 µM]; to `O=C(CSc1nnc(-c2ccco2)n1-c1ccccc1)NCc1ccco1`, -27%; to `COc1ccc(CNc2ccnc(-c3ccccc3C(F)(F)F)n2)c(OC)c1`, 3.78% [at 2.29 µM].
Turning to `C/C(=N\N=C1\NC(=O)CC(C(=O)O)S1)c1cccs1` (centres undefined), the “activity, negative = inhibition” value was -23%.
On the same count and under the same terms, the result for `CN(C)Cc1ccccc1-c1nccc(Nc2ccc(F)cc2)n1` reads 6.01% [at 2.29 µM]; that for `CC(C)NC(=O)N1CCC2(CC1)CCN(C(=O)c1ccco1)CC2`, 5.65%.
Regarding `COc1ncc2nc(-c3ccccc3)c(=O)n(-c3ccccc3)c2n1`, the “activity, negative = inhibition” value was -13.9%.
In the case of `O=C(NNC(=O)C1CC(c2cccnc2)=NO1)Nc1cccc(F)c1` (centres undefined), the “activity, negative = inhibition” value is -21.9%.
For the compound `CN(C)c1ccc(N=Cc2nc(-c3ccccc3)oc2O)cc1`, the concentration at half-maximal activity (AC50) was 7.08 µM (active).
`Cc1ccc(C2=C(Cl)C(=O)C(c3ccc(C)cc3)=C(Cl)C2=O)cc1`: the AC50 was 1.58 µM (active).
`NS(=O)(=O)c1ccc(NS(=O)(=O)c2ccc(NC(=O)c3ccc(-c4ccccc4)cc3)cc2)cc1`: the AC50 is 0.2 µM (active).
Turning to `CCOC(=O)c1ccc(-c2ccc(CO)o2)cc1`, the AC50 is 15.8 µM (active).
On to `CCOC(=O)c1nnn(-c2nonc2N)c1-c1ccc(C)cc1`, for which the AC50 was 11.2 µM (active).
With `CS(=O)(=O)N1CCC[C@@]2(CCN(C(=O)Nc3cccc(F)c3)C2)C1`, the “activity, negative = inhibition” value is 3.71%.
For the compound `O=c1[nH]c(=S)c2[nH]c(=O)n(-c3ccccc3)c2[nH]1`, the activity, negative = inhibition was -16.7% [at 11.4 µM].
Take `Clc1ccc(COn2c(-c3ccccc3)nc3ccccc32)cc1`: the AC50 was 10 µM (active).
Same read-out and setting: the result for `CCOC(=O)C1=C(O)C(=O)N(Cc2ccccc2)C1` reads 3.98 µM (active).
Regarding `O=C(c1cc(C(F)(F)F)cc(C(F)(F)F)c1)N1CCC[C@@]2(CCN(c3ncccn3)C2)C1`, the “activity, negative = inhibition” value was -1.16%.
`CCCc1ccc(C2C3=C(CC(C)(C)CC3=O)NC3=C2C(=O)c2ccccc23)cc1` (centres undefined): the AC50 is 7.94 µM (active).
With `C[C@@H](C(=O)Nc1ccc2ccccc2c1)[C@H]1C[C@]1(C)[C@H](NP(=O)(c1ccccc1)c1ccccc1)c1ccccc1`, the AC50 is 3.16 µM (active).
The same measure, in the same setting: the result for `CCCCCOC(=O)CSc1nnc(-c2ccccc2)c(=O)[nH]1` reads 2 µM (active).
For `O=C1C2Sc3[nH]c(=O)sc3C(c3ccccc3)C2C(=O)N1c1ccccc1` (centres undefined), the AC50 was 12.6 µM (active).
Consider `O=C(NCCNc1ccc([N+](=O)[O-])cc1)c1ccccc1Br`, for which the AC50 was 14.1 µM (active).
The same measure, in the same setting: to `Oc1ccc(C2Nc3cccc4cccc(c34)N2)c(O)c1` belongs 14.1 µM (active).
In the case of `O=C1OCCC=C1[C@@H](O)CCc1ccccc1`, the activity, negative = inhibition was 5.4% [at 11.4 µM].
For the compound `COC(=O)c1cc(C#N)c(NCc2ccc(Cl)cc2Cl)nc1C`, the “activity, negative = inhibition” value is 27.9%.
The same measure, in the same setting: the result for `CC(C)CNC(=O)O` reads -4.26% [at 11.4 µM].
On to `NC(=O)/C(=N\O)c1ccccc1`, for which the “activity, negative = inhibition” value was -1.79%.
Consider `O=C(Nc1ccc(Br)cc1)C1CCC(=O)N1Cc1ccccc1Cl` (centres undefined), for which the AC50 is 0.447 µM (active).
On the same count and under the same terms, the result for `CN=c1nc(-c2ccccc2)n(-c2ccccc2)s1` reads 2 µM (active); that for `O=S(Cc1ccc(Br)cc1)Cc1nnc(SCc2ccc(Cl)cc2)n1-c1ccccc1` (centres undefined), 10 µM (active).
On to `Cc1c(C=NCCOCc2ccccc2)cnn1C`, for which the “activity, negative = inhibition” value is -83.6%.
Regarding `CCCc1[nH]nc2c1C(c1ccncc1)C(C#N)=C(N)O2` (centres undefined), the AC50 was 2.51 µM (active).
Take `CC[C@H]1CN(C)[C@H]2Cc3c([nH]c4ccccc34)C(=O)C[C@H]1[C@H]2C(=O)OC`: the activity, negative = inhibition was -5.96% [at 11.4 µM].
In the case of `N#C/C(=C\c1ccc(Oc2ccc(C(F)(F)F)cc2[N+](=O)[O-])cc1)c1nc2ccccc2[nH]1`, the AC50 was 3.98 µM (active).
Regarding `COc1cccc([C@H](O)Cn2cc(-c3cccc(CON=C(C)C)c3)nn2)c1`, the activity, negative = inhibition was -2.7% [at 11.4 µM].
Take `Cc1nn2c3c(cnc2c1-c1ccccc1)C(=O)CC(c1ccccc1)C3` (centres undefined): the AC50 is 10 µM (active).
For `COC(=O)N1CCC[C@@]2(CCN(C(=O)Nc3cccc(C#N)c3)C2)C1`, the “activity, negative = inhibition” value was -0.0277%.
Regarding `CCCC[C@H]1C[C@@H]1[C@@H]1N(P(=O)(c2ccccc2)c2ccccc2)[C@](CO)(c2ccccc2)CC12CC2`, the AC50 was 15.8 µM (active).
Consider `Cn1c(=O)c(-c2ccc(Cl)cc2)nc2cnc(Nc3ccccc3)nc21`, for which the “activity, negative = inhibition” value is -0.31%.
Same read-out and setting: the result for `Cc1ccc(Cn2cnc3c(nnn3Cc3ccc(Cl)cc3)c2=O)cc1` reads 4.68%; that for `CC(C)(C)Cn1nc(-c2ccc(Cl)cc2)c2c(N)ncnc21`, -0.489%.
In the case of `CC1CCN(C(=O)c2ccc(COc3ccccc3Cl)o2)CC1`, the AC50 is 17.8 µM (active).
For the compound `C=CCn1c(SCc2ccccc2)nc2scc(-c3ccc(C)o3)c2c1=O`, the “activity, negative = inhibition” value was -16.8%.
Take `COc1ccc(/C=N/NC(=O)c2cccc([N+](=O)[O-])c2)cc1OS(=O)(=O)c1ccc(C)cc1`: the AC50 was 0.891 µM (active).
Turning to `Cc1ccc2c(c1)N[C@H](c1ccc(C(=O)O)cc1)c1cccn1-2`, the activity, negative = inhibition is -25.1% [at 11.4 µM].
Same read-out and setting: to `COc1c2occc2c(OC)c2c(=O)cc(C)oc12` belongs -22.4% [at 25.6 µM].
Regarding `COc1ccc(COC(=O)N/N=C2/C[C@@H](O)[C@@H](O)[C@@H]3[C@@H]4C(=O)N(C(C)(C)C)C(=O)[C@H]4CC[C@@H]23)cc1`, the activity, negative = inhibition was -5.52% [at 11.4 µM].
`Brc1ccc(-c2nnc(-c3ccccc3)c(N3CCSCC3)n2)cc1`: the AC50 was 10 µM (active).
In the case of `CSCCC(NC=C1C(=O)OC(C)(C)OC1=O)C(=O)O` (centres undefined), the “activity, negative = inhibition” value was -18.8%.
Regarding `COc1ccccc1CN1CC2(CCN(C(=O)c3ccncc3)CC2)C1`, the “activity, negative = inhibition” value was 2.75%.
For the compound `CCN1CCCC1Cn1cnc2c([nH]c3ccc(C)cc32)c1=O` (centres undefined), the “activity, negative = inhibition” value is -19.8%.
Still for that read-out and setting: the result for `O=C(NCCc1ccc(Cl)cc1)c1ncn[nH]1` reads -28.4%.
Turning to `O=C(O)/C=C\c1cnc[nH]1`, the “activity, negative = inhibition” value is 3.56%.
On to `CC(=O)Nc1c(I)c(C(=O)N[C@H]2[C@@H](O)[C@H](O)[C@H](CO)O[C@@H]2O)c(I)c(N(C)C(C)=O)c1I`, for which the “activity, negative = inhibition” value is 12.3% [at 25.6 µM].
On to `COC(=O)C1(CC(C)C)C=C2C(=C(C(C)C)C(=O)C2C)CN1` (centres undefined), for which the AC50 was 12.6 µM (active).
On the same count and under the same terms, the result for `COc1ccc(-c2nc3cnc(N4CCN(C)CC4)nc3n(Cc3cccs3)c2=O)cc1` reads “inactive”; that for `CCOC(=O)C1CN(S(=O)(=O)c2cccc(C(F)(F)F)c2)c2cc(CC(=O)OC)ccc2O1` (centres undefined), 6.31 µM (active).
Regarding `CCOC(=O)c1sc2c(c1C)c(=O)c(C(=O)OCC)cn2CC`, the “activity, negative = inhibition” value is -27.7%.
For the compound `CCN(CC)c1ncnc2c1sc1nc(C)cc(C)c12`, the AC50 is 17.8 µM (active).
Still for that read-out and setting: the result for `Cc1c2cccc(Sc3ccccc3)c2c2c3c(cccc13)[S+](c1ccccc1)C2` (centres undefined) reads 2.51 µM (active); that for `Cc1ccc(C(=O)O/N=C\c2ccc(N3CCCCC3)c([N+](=O)[O-])c2)cc1`, 2.24 µM (active).
As to `CC(C)NC(=O)N1CC[C@@]2(CCCN(C(=O)c3cccn3C)C2)C1`, the “activity, negative = inhibition” value was 8.02%.
Regarding `COc1cccc(-c2cc(NCc3cccnc3)ncn2)c1`, the activity, negative = inhibition is -28.7% [at 2.29 µM].
On the same count and under the same terms, to `O=S(=O)(O)C1CCNCC1` belongs 13.8%.
In the case of `COCCn1c(=O)c(-c2ccc(F)c(F)c2)nc2cncnc21`, the “activity, negative = inhibition” value is -22.3%.
On the same count and under the same terms, the result for `O=C(CC1(O)CCCCC1)OC1CCCC1` reads -26.4% [at 11.4 µM]; that for `COC(=O)CSc1cc(C(F)(F)F)nc(-c2ccccn2)n1`, -26%.
Turning to `Cc1cccc(NC(NC(=O)c2cccnc2)C(Cl)(Cl)Cl)c1` (centres undefined), the AC50 is 2.24 µM (active).
The same measure, in the same setting: to `CC(=O)N1CCc2cc(Br)cc(S(=O)(=O)N3CCN(C(=O)c4ccco4)CC3)c21` belongs 5.01 µM (active).
Turning to `O=P(O)(CCc1ccccc1)C(O)c1ccccc1` (centres undefined), the “activity, negative = inhibition” value was -12.9%.
Same read-out and setting: the result for `CN(C)CCCN1c2ccccc2C(C)(C)c2ccccc21` reads -4.58% [at 11.4 µM].
Take `Cc1ccc(Cl)c(Nc2ccccc2C(=O)O)c1Cl`: the AC50 was 7.94 µM (active) and 1.26 µM (active).
For `C=CCn1c(SCC(=O)N2CCc3ccccc3C2)nc2ccccc2c1=O`, the AC50 is 0.2 µM (active).
With `N#CC(c1ccc(Cl)cc1)(c1ncc(C(F)(F)F)cc1Cl)N1CCOCC1` (centres undefined), the half-maximal activity concentration (AC50) is 10 µM (active).
As to `CCOC(=O)c1sc(NC(=O)CSc2nc(C)cc(C)n2)c(C#N)c1C`, the AC50 was 3.55 µM (active).
As to `COc1ccccc1CN1CCCC2(CCN(C(C)=O)CC2)C1`, the “activity, negative = inhibition” value is 1.14%.
On the same count and under the same terms, the result for `Nc1nc2ncc(CNc3ccc(C(=O)N[C@@H](CCC(=O)O)C(=O)O)cc3)nc2c(=O)[nH]1` reads -2.91% [at 25.6 µM]; that for `O=C1[C@H]2[C@H]3[C@H](O)[C@H](O)C/C(=N/OC[C@@H](O)COCc4ccco4)[C@H]3CC[C@@H]2C(=O)N1Cc1ccc2c(c1)OCO2`, 12.6% [at 11.4 µM].
As to `O=C1[C@H]2O[C@@H]2[C@@H](O)[C@H]2[C@H]1CCn1c(=O)n(Cc3cc4c(cc3Cl)OCO4)c(=O)n12`, the activity, negative = inhibition is 3.99% [at 11.4 µM].
Same read-out and setting: the result for `Cn1c(=O)c2[nH]c(CSCc3ccccc3)nc2n(C)c1=O` reads -13.3% [at 11.4 µM].
Take `Cc1noc(C)c1C(=O)N1CCC2(CCN(Cc3cc(C(F)(F)F)cc(C(F)(F)F)c3)CC2)CC1`: the “activity, negative = inhibition” value is -4.95%.
The same measure, in the same setting: the result for `COc1ccc(NC(=O)N2CC[C@@]3(CCCN(C(=O)c4cccc(F)c4)C3)C2)cc1` reads -7.57%; that for `O=C(O)CCC(=O)N1CCOc2ccc(Cl)cc21`, 0.992%; that for `N#C/C(=C\c1cccs1)C(=O)NCC1CCCO1` (centres undefined), -24.7%.
Same read-out and setting: to `O=C(c1cnccn1)N1CCC2(CCCN(c3ccccn3)C2)CC1` belongs -3.22%.
Same read-out and setting: the result for `CCCCC[C@H](CC(=O)NO)C(=O)N[C@@H](C(=O)N1CCC[C@H]1CO)C(C)C` reads 21.9%.
In the case of `Cc1c(Nc2ncccc2C(=O)O)cccc1C(F)(F)F`, the “activity, negative = inhibition” value is -20.5% [at 25.6 µM].
On the same count and under the same terms, to `Nc1ccc(S(=O)(=O)NCCS(=O)(=O)O)cc1` belongs 9.74% [at 11.4 µM].
On to `O=C(Nc1cccc(F)c1)N1CCCC2(CCN(C(=O)c3cc(C(F)(F)F)cc(C(F)(F)F)c3)CC2)C1`, for which the “activity, negative = inhibition” value is 25.9%.
For `CCC1(C)Cc2c(sc3nnn(CC(=O)Nc4ccc(C)cc4)c(=O)c23)CO1` (centres undefined), the AC50 is 11.2 µM (active).
